Compound activity from PubChem.
Tb PFK inh-1: blocks T. brucei phosphofructokinase; Potency, µM (series often up to 57.5 µM), inactives show top-dose activity, negative = inhibition, most hits filed as inhibitors; AID 485367; 0.17% of 330,000 active; T. brucei PFK, ADP-Glo luminescence; O15648;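 also: 0% = uninhibited 1x PFK enzyme wells and -100% = no-enzyme wells; nearly all actives have a fitted effect of over 60% in size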
Target sequence (O15648 whole entry, looked up): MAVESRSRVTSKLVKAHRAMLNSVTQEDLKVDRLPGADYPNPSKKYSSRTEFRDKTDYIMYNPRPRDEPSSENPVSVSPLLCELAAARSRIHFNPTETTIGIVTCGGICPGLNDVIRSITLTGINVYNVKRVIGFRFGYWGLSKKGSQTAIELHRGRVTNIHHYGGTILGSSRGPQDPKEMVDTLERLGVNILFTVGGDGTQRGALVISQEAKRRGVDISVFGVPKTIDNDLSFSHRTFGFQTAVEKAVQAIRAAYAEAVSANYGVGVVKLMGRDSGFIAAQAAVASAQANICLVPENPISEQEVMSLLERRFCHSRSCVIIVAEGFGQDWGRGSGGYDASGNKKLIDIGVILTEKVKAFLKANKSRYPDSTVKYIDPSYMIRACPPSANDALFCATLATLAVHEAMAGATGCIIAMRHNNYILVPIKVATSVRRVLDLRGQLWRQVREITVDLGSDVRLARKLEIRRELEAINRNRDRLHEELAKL
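1.25 nM PFK with 0.5 mM F6P and 0.1 mM ATP in 0.1 M TEA pH 8.0, 5 mM MgCl2, incubated 45 min at room temperature; ADP measured by ADP-Glo luminescence; compounds titrated up to 57 uM.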
Chronic BCR inh: blocks chronic active B-cell receptor signaling. ABC-DLBCL IkBa-CBG/CBR reporter, luminescence ratio, 4 h. Potency, µM (highest dose often 46.1 µM), inactives show at the highest dose activity change, negative = inhibition, hits mostly inhibitors. 0.05% of 340,000 active. AID 493014; active = well fitted inhibition curve with a large enough effect in the signal ratio, with a control signal flat, not every such curve was filed as active; inconclusive = small, poorly fitted or top-dose-only effect, or effect the other way, or a change in a side signal; the % refers to the signal ratio;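 also: plate controls were basal doxycycline-induced cells for no effect and cells given 10 µM MG132 for full effect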
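TMD8 human ABC-DLBCL cells with doxycycline-inducible IκBα–green luciferase fusion and unfused red luciferase, in 0.5% FBS medium; compounds up to 46 uM, 4 h at 37C. Green/red luminescence ratio, filter-overlap corrected, fitted to concentration-response curves.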
MBNL1 CUG block: MBNL1-poly(CUG) RNA binding inhibition; Potency, µM (doses to about 57.5 µM), for inactives: top-dose activity change, negative = inhibition, hits mostly inhibitors; AID 2675; TR-FRET MBNL1-His/biotin-(CUG)12 binding, 665/545 ratio; 0.036% of 280,000 active; Q9NR56; active = well fitted inhibition curve with a large enough effect in the signal ratio, with a control signal flat, not every such curve was filed as active; inconclusive = small, poorly fitted or top-dose-only effect, or effect the other way, or a change in a side signal; inactive = no such curve, though single readings can be large or run the other way; the % refers to the signal ratio; also: % is scaled to controls: 0 for no effect and ±100 for the full control effect
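MBNL1-His + Biotin-(CUG)12, cpd titration 92 nM–58 uM; Tb anti-His Ab 0.055 ng/ul, SA-XL665 5 nM (final); 60 min RT; ratiometric 665/545 nm, Ex 340 nm; normalized to buffer and full-complex controls.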
B2AR arrestin: recruits beta-arrestin to the human beta2-adrenergic receptor; Potency, µM (series often up to 46.1 µM), inactives show at the highest dose activation, most hits filed as activators; 0.02% of 330,000 active; P07550; beta-arrestin recruitment to beta2AR, cell-based reporter;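 also: 0% = DMSO controls and full agonism = EC100 isoproterenol or metaproterenol; nearly all actives have a fitted effect of over 65% in size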
TbPFK ATP: orthogonal confirmation of T. brucei phosphofructokinase inhibitors; shares compounds with Tb PFK inh-1; Tb PFK enzyme, ATP depletion, Kinase-Glo Plus luminescence; Potency, µM (doses to about 57.5 µM), for the others: at the top dose inhibition; 47% of 1,100 active; calls by dose curve; also: nearly all actives have a fitted effect of over 60% in size
Tb PFK inh-2: validation of T. brucei phosphofructokinase inhibitors. shares compounds with Tb PFK inh-1. 41% of 1,100 active. Potency, µM (highest dose often 57.5 µM), without a hit: at the top dose activity change, negative = inhibition, most hits filed as inhibitors. AID 504637. purified T. brucei PFK, ADP-Glo luminescence, 45 min;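 also: plate controls were full PFK enzyme control for no effect and no enzyme control for full effect; nearly all actives have a fitted effect of over 60% in size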
Numbers without * were called inactive; ? = inconclusive; nt = not tested or not shown. Rows were chosen to be rich in hits. Some 0.27% of all compounds tested hit in one or more screens of this group. Unless noted, calls follow the shape of the dose curve; as a rule, active = well fitted curve in the direction sought with a large enough effect; inconclusive = small, poorly fitted or top-dose-only effect, or another doubt; inactive = no such curve, though single readings can be large; an effect the other way counts as inactive or inconclusive. Potency is read from the fitted curve at half-maximal effect.

SMILES	Tb PFK inh-1	Chronic BCR inh	MBNL1 CUG block	B2AR arrestin	TbPFK ATP	Tb PFK inh-2
O=S(=O)(Nc1ccc(Cl)cc1)c1ccc(N2CCOCC2)c(NC(=S)NCCN2CCOCC2)c1	?	0%	-5%	0%	7.6µM*	13µM*
NCCc1ccc(S(N)(=O)=O)cc1	-2%	8%	-7%	0%	nt	nt
O=C(NNC(=O)c1cc2ccccc2cc1O)c1cccs1	?	?	14%	1%	-29%	?
Cn1c(=O)[nH]c(=O)c2c1nc(SCCN1CCCCC1)n2CCCc1ccccc1	?	1%	-11%	0%	6.7µM*	17µM*
Oc1ccc(C(=S)N2CCCC2)cc1	-12%	-5%	0%	-1%	nt	nt
CC1C=CC(C)C(C(=O)O)C1C(=O)O (stereo not given)	?	1%	0%	0%	?	?
N#Cc1ccc2ccn(CC(=O)NCc3ccccc3)c2c1	?	-1%	-3%	0%	?	21µM*
COc1ccc2nc(NC(=O)c3ccccc3O)sc2c1	?	?	15%	-1%	-30%	?
O=C(NCc1ccc(F)cc1)c1cc2cccc3c2n1CCS3	nt	16%	nt	nt	nt	nt
Cc1ccc(S(=O)(=O)N2[C@@H](c3ccccc3F)C(C(=O)O)=CC[C@H]2c2ccc(Cl)c(Cl)c2)cc1	27µM*	-7%	nt	0%	7%	1%
Cc1ccc(/C=C2/NC(=O)N(Cc3ccc(Br)cc3)C2=O)o1	15µM*	-16%	6%	?	?	?
CC1CCN(S(=O)(=O)N2CCC(C(=O)NCc3ccccc3Cl)CC2)CC1	nt	6%	nt	nt	nt	nt
O=C(O)c1ccccc1NS(=O)(=O)c1cccc(-n2sc3ccccc3c2=O)c1	2.4µM*	?	2%	-1%	12µM*	24µM*
CC(=O)c1cccc(OCC(=O)N(C)CC(=O)NCc2ccco2)c1	19µM*	?	nt	0%	2.4µM*	2.7µM*
O=[N+]([O-])c1cccc(N2Cc3ccccc3C2)c1	-2%	4%	?	0%	nt	nt
Oc1cccc(/C=N/NC(=S)Nc2cccnc2)c1O	-7%	?	nt	0%	nt	nt
O=C(CSc1ccc(Cl)cc1)NC(=O)NCc1ccco1	-15%	-3%	-11%	0%	nt	nt
CCc1c(C)sc(NC(=O)c2ccoc2C)c1C(N)=O	?	-10%	46%	0%	3.4µM*	8.5µM*
Cc1ccc2[nH]c(-c3cccc(F)c3)cc(=O)c2c1	0%	?	-8%	-1%	nt	nt
C/C(=N\NC(=O)CNc1cccc(Cl)c1C)C1CC1	21µM*	0%	-3%	0%	?	?
N#Cc1ccc(NCC(=O)Nc2ccc3c(c2)OCCO3)cc1	-17%	-8%	1%	0%	nt	nt
COc1ccc(-c2cc(C(=O)Nc3c(C)n(C)n(-c4ccccc4)c3=O)c3ccccc3n2)c(OC)c1	1%	-24%	17%	0%	nt	nt
